Source: PubChem (National Center for Advancing Translational Sciences (NCATS))
Most compounds without a hit are left out; they make up all but 2.4% or so of the library.
p53ts 32C kill – qHTS Screen for Compounds that Selectively Target Cancer Cells with p53 Mutations: Cytotoxicity of p53ts Cells at the Permissive Temperature. H1299-p53A138V at 32C, ATP luminescence viability, 24 h. Potency, µM (highest dose often 46.1 µM), actives largely listed as cytotoxic. hit rate 0.93% among 130,000. AID 924, 2007; also: nearly all actives have a fitted effect of over 55% in size
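Cells: H1299 p53ts (A138V), 600/well, pre-incubated 16–30 h at 37C. Cpd up to 46 uM, 24 h, 32C. Readout: ATPlite luminescence, 20 min RT. Normalization: DMSO vs tamoxifen 100 uM. AC50 by Hill equation.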
Imprint erasure – qHTS Assay for Compounds that Induce Erasure of Genomic Imprints; mouse ES Peg3-LacZ reporter, beta-gal luminescence, 40 h; hit rate 0.02% among 110,000; AID 1948, 2009; Potency, µM (series often up to 60.7 µM), usual class: activators
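Imprint erasure is scored as LacZ activity from the silenced maternal Peg3 allele in feeder-free female ES cells cultured 40 h with LIF. Luminescence is normalized to in-plate negative controls and fitted to the Hill equation.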
Luciferase inh – qHTS Assay for Inhibitors of Firefly Luciferase; hit rate 2.2% among 72,000; AID 411, 2009; Potency, µM (top dose mostly 57.1 µM), hits mostly inhibitors; purified firefly luciferase, luminescence, 8 min; Luciferin 4-monooxygenase (Photinus pyralis), P08659; also: nearly all actives have a fitted effect of over 40% in size
Target sequence (P08659 whole entry, looked up): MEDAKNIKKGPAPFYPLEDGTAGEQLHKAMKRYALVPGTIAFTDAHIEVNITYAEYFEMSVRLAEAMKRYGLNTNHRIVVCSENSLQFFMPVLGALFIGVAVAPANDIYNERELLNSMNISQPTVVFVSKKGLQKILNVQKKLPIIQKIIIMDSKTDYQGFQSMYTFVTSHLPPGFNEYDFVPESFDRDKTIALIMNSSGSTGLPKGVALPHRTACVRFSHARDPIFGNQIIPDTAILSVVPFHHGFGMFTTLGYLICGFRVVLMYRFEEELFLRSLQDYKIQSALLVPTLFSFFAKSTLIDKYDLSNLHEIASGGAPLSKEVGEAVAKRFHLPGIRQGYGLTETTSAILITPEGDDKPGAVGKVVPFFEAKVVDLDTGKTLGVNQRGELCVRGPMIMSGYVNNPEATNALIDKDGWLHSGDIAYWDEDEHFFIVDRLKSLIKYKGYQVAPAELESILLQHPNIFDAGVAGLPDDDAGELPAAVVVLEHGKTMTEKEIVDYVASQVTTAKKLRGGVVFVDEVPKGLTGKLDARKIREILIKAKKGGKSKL
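Titration-based qHTS; buffer 50 mM imidazole pH 7.2, 50 mM KCl, 7 mM MgCl2, 10 uM ATP, 0.01% Tween 20, 0.05% BSA; luciferase/luciferin detector mix added after compound; 8 min, ambient; luminescence.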
IkB sig inh – IkB Signaling; ABC-DLBCL IkBa-CBG/CBR dual luciferase ratio, 4 h; response scale: scaled: untreated 0%, proteasome inhibitor 100%; Potency, µM (highest dose often 57.1 µM); hit rate 0.04% among 110,000; AID 445, 2006; active = well fitted curve in the direction sought with a large enough effect in the signal ratio, not every such curve was filed as active; inconclusive = small, poorly fitted or top-dose-only effect, or a change in a side signal; the % refers to the signal ratio;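 also: the direction sought is a rising ratio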
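Curves were fitted separately to fusion (green), unfused (red) and ratio luminescence, then classed by r2, magnitude and activity. Cells: OCI-Ly3, 4 h compound plus doxycycline at 37C; 10 uM MG-132 defined full response.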
p53ts 39C kill – qHTS Screen for Compounds that Selectively Target Cancer Cells with p53 Mutations: Cytotoxicity of p53ts Cells at the Nonpermissive Temperature | hit rate 1.5% among 130,000 | H1299-p53A138V viability at 39C, ATP luminescence, 24 h | Potency, µM (top dose mostly 46.1 µM), usual class: cytotoxic; also: nearly all actives have a fitted effect of over 55% in size
Of the large screens only hits and unclear results are named; the others gave an inactive call; ! = not confirmed by another sample. Unless noted, calls follow the shape of the dose curve; as a rule, active = well fitted curve in the direction sought with a large enough effect; inconclusive = small, poorly fitted or top-dose-only effect, or another doubt; inactive = no such curve, though single readings can be large; an effect the other way counts as inactive or inconclusive.

COc1ccc(OCC(=O)Nc2cc(-c3nc4ccccc4s3)ccc2C)cc1	p53ts 39C kill 16µM (no result: Luciferase inh)
COc1cc(/C=C/c2nc3cc(Cl)ccc3c(=O)n2-c2ccc(C)cc2C)cc(OC)c1OC	IkB sig inh inconclusive, p53ts 39C kill inconclusive (no result: Luciferase inh)
COc1cccc(-c2ccc3c(N)c(C(=O)c4ccc(Br)cc4)sc3n2)c1	p53ts 32C kill inconclusive, p53ts 39C kill 13µM (no result: Luciferase inh)
O=C(O)c1cccc(SSc2cccc(C(=O)O)c2)c1	none
NS(=O)(=O)c1cccc2cccnc12	none
Cn1c(CNc2ccc(Cl)cc2)nc2ccccc21	p53ts 32C kill inconclusive, Luciferase inh 13µM, IkB sig inh inconclusive, p53ts 39C kill inconclusive
COc1ccc(NC(=O)c2c(-c3ccc(C)cc3)nnc3ccccc23)cc1OC	none (no result: Luciferase inh)
Cc1cc(C(=O)Nc2sc(C)c(-c3ccc(F)cc3)c2C(N)=O)no1	Luciferase inh 7.94µM, p53ts 39C kill inconclusive
Cc1cc(N)c2cc(NC(=O)Nc3ccc4nc(C)cc(N)c4c3)ccc2n1	none
CC(C)c1ccccc1S(=O)(=O)c1cc(N)c2ncccc2c1[N+](=O)[O-]	p53ts 39C kill 3.16µM (no result: Luciferase inh, IkB sig inh)
COc1cc(CN(C(=O)c2ccc(Cl)cc2)C2CCS(=O)(=O)C2)cc(OC)c1OC (stereo not given)	none (no result: Luciferase inh)
CCCCn1c(-c2ccccc2)nnc1-c1ccccc1	none
Cc1ccccc1NC(=O)Cn1c(=O)n(CCC(=O)NCc2ccc3c(c2)OCO3)c(=O)c2sccc21	none (no result: Luciferase inh)
COc1ccc(CN2C(=O)C(NC(=O)c3ccccc3C)(C(F)(F)F)N=C2c2ccccc2)cc1 (stereo not given)	IkB sig inh inconclusive (no result: Luciferase inh)
CCc1nn(CC(=O)NCc2ccccc2)c(=O)c2cccn12	p53ts 39C kill 20µM (no result: Luciferase inh)
CN(C)c1ccc(C2=NOC(CN3C(=O)c4ccccc4S3(=O)=O)C2)cc1 (stereo not given)	Luciferase inh 16µM, IkB sig inh inconclusive
CC(=O)c1ccc(N2C(=O)N(Cc3cccc(C(F)(F)F)c3)c3ccccc3S2(=O)=O)cc1	none (no result: Luciferase inh)
Cc1ccc(Cn2c(CO)cnc2SCC(=O)Nc2cccc(F)c2)cc1	IkB sig inh inconclusive (no result: Luciferase inh)
COc1ccc(-c2nc(-c3ccccc3)c(-c3ccc(F)cc3)[nH]2)c(OC)c1C	IkB sig inh inconclusive (no result: Luciferase inh)
NC[C@@H]1O[C@H](C23CC4CC(CC(C4)C2)C3)Cc2c1ccc(O)c2O	p53ts 32C kill inconclusive, p53ts 39C kill 20µM
CCOC(=O)c1sc2nc(C)cc(C)c2c1N	none (no result: Imprint erasure, Luciferase inh, IkB sig inh)
COc1ccc(/C=C2\SC(=N)N(c3nccs3)C2=O)cc1OC	p53ts 32C kill inconclusive, p53ts 39C kill 14µM (no result: Imprint erasure, Luciferase inh, IkB sig inh)
O=c1[nH]cc(CS(=O)(=O)Cc2c[nH]c(=O)[nH]c2=O)c(=O)[nH]1	none
CCCCOc1ccc(C(=O)Nc2cc(-c3cn4cccnc4n3)ccc2OC)cc1	none (no result: Luciferase inh)
Cc1cccc(NC(=O)CSc2ncc(-c3ccc(Br)cc3)[nH]2)c1	p53ts 32C kill inconclusive, IkB sig inh inconclusive, p53ts 39C kill 13µM (no result: Luciferase inh)
COc1ccc(C)cc1Nc1nc(N)c2cc(OC)c(OC)cc2n1	p53ts 32C kill 20µM, IkB sig inh inconclusive, p53ts 39C kill 20µM (no result: Luciferase inh)
Cc1ccc(N2CN=c3s/c(=C\c4cccnc4)c(=O)n3C2)cc1	none (no result: p53ts 32C kill, Imprint erasure, IkB sig inh, p53ts 39C kill)
CCOc1ccc(C2C(C(=O)Nc3ccccc3C)=C(C)Nc3nnnn32)cc1 (stereo not given)	none (no result: Luciferase inh)
CCN(CC)CCNC(=O)c1cc2c(-c3ccc(Cl)cc3)nn(C)c2s1	IkB sig inh inconclusive
CC(C)(C)n1ncc2c(=O)n(CC(=O)NCCc3ccccc3)cnc21	none
CC1(C)N=C(N)N=C(N)N1c1cccc(CSc2ccccc2)c1	none
O=C(Nc1ccc2c(c1)nc1n2CCOC1)c1ccccc1	p53ts 32C kill 13µM, Luciferase inh inconclusive, IkB sig inh inconclusive, p53ts 39C kill 16µM
Nc1cc(C2CCCC2)nn1-c1ccccc1	p53ts 32C kill 13µM, p53ts 39C kill inconclusive
